MITF inh = inhibitors of MITF, primary screen, MITF inhibitor project, cell-based, luminescence | inhibition, % (no concentration beside the values) | 37,000 tested, 0.28% active | TRPM1 promoter luciferase, 24 h | AID 2240, 2010; in the data active = inhibition above about 85%; inconclusive = no clear call, values can overlap the other calls; inactive = below about 68%;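 also: human melanocyte line stably carrying TRPM1 promoter luciferase reporter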
Shh pathway inh = Hedgehog pathway signaling inhibitors, primary screen, luminescence, Shh-LIGHT2 cells, Gli-luciferase; Shh-LIGHT2 Gli-luciferase reporter, 30 h; inhibition, % (no concentration beside the values); AID 2313, 2010; 22,000 tested, 2.1% active;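 active = mean inhibition across valid replicates above about 65%, limit read from the data; inconclusive = mean under the limit, yet half or more replicates past it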;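 also: pathway switched on by Shh-conditioned medium diluted 1 in 25 in low serum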
An asterisk follows results filed as active; ? = inconclusive; / = no result given; ! = a repeat was not active. This is one part of a sample in which hits are shown more often than they occur.

SMILES | MITF inh | Shh pathway inh
CSc1nnc(-c2ccccc2NC(=O)c2ccccc2)c(=O)[nH]1 | 5.5 | /
CSc1ccccc1NC(=O)CN(c1cc(C(F)(F)F)ccc1Cl)S(C)(=O)=O | 4.2 | /
CCOc1ccc(NC(=O)C2CC(=O)NC(N3CCN(C)CC3)=N2)cc1 (stereo not drawn) | -28.6 | /
c1ccc(-c2nnc(-c3cccc4ccccc34)o2)cc1 | 51.1 | -171.7
C[C@@H]1CN([C@H](C)CO)C(=O)c2cccc(NS(=O)(=O)c3ccc(Cl)cc3)c2O[C@@H]1CN(C)C(=O)Nc1ccc(C(F)(F)F)cc1 | 28.1 | -13.1
COc1ccc(S(=O)(=O)Nc2cccc3c2O[C@H](CN(C)C(=O)NC2CCCCC2)[C@@H](C)CN([C@@H](C)CO)C3=O)cc1 | -10.4 | -42.4
COc1ccc(NC(=O)Nc2ccc3c(c2)CC(=O)N([C@@H](C)CO)C[C@H](C)[C@@H](CN(C)S(=O)(=O)c2ccc(Cl)cc2)O3)cc1 | 9.1 | 74.1*
CC1(C)CC[C@]2(C(=O)O[C@@H]3O[C@H](CO)[C@@H](O)[C@H](O)[C@H]3O)CC[C@]3(C)C(=CCC4[C@@]5(C)CC[C@H](O[C@@H]6OC[C@H](O)[C@H](O)[C@H]6O[C@@H]6O[C@H](CO)[C@@H](O)[C@H](O)[C@H]6O[C@@H]6OC[C@H](O)[C@H](O)[C@H]6O)[C@@](C)(CO)C5CC[C@]43C)C2C1 (stereo partly drawn) | -12.1 | -9.4
C/C=C(\C)C(=O)O[C@@H]1C(C)=C2[C@H]3OC(=O)[C@](C)(O)[C@]3(O)[C@H](OC(=O)C(C)CC)C[C@@](C)(OC(C)=O)[C@@H]2[C@H]1OC(=O)CCCCCCC (stereo partly drawn) | / | 99.0*
C[C@@H]1CN([C@H](C)CO)C(=O)Cc2cc(N(C)C)ccc2O[C@H]1CN(C)S(=O)(=O)c1cccs1 | -3.5 | -21.1
O=C(O)c1cccc(NCc2cccnc2)c1 | -16.5 | /
COc1ccc(NC(=O)Nc2cccc3c2O[C@@H](CN(C)S(=O)(=O)c2ccc(F)cc2)[C@H](C)CN([C@@H](C)CO)C3=O)cc1 | 3.2 | -14.0
C=C1C(=O)O[C@@H]2C3C(=C(C)[C@@H](O)[C@@H](OC(=O)/C(=C/C)COC(C)=O)[C@@H]12)C(=O)[C@H]1O[C@@]31C (stereo partly drawn) | 58.0 | 72.3*
Cc1cc(C)c(C#N)c(SCCS(=O)(=O)c2nc3ccccc3s2)n1 | 37.7 | /
C[C@H]1CN([C@@H](C)CO)C(=O)c2cccc(NS(=O)(=O)c3ccc(Cl)cc3)c2O[C@H]1CN(C)C(=O)NC1CCCCC1 | 18.3 | 16.9
COc1cc2c(cc1O)CCC1C2CC[C@@]2(C)C1CC[C@@H]2O (stereo partly drawn) | 19.0 | 90.7*
CC(C)/C(=N/O)c1ccccc1 | 4.6 | -5.9
OC(Cc1cccnc1)(c1ccccc1)c1ccccc1 | 26.9 | 70.6*
Cc1cc2c(C(C)C)c(O)c(O)c(C=O)c2c(O)c1-c1c(C)cc2c(C(C)C)c(O)c(O)c(C=O)c2c1O | 30.6 | 68.2*!
Cc1[nH]c2ccccc2c1/C=C/c1nc2ccccc2c(=O)n1CCCO | -1.2 | /
CC1(C)CC[C@]2(C(=O)O)CC[C@]3(C)C(=CCC4[C@@]5(C)CC[C@H](O[C@@H]6OC[C@H](O)[C@H](O)[C@H]6O)[C@@](C)(CO)C5CC[C@]43C)C2C1 (stereo partly drawn) | 15.7 | 79.3*
COc1ccc(S(=O)(=O)Nc2cccc3c2O[C@@H](CN(C)C(=O)NC2CCCCC2)[C@@H](C)CN([C@H](C)CO)C3=O)cc1 | 32.4 | 66.1*
C[C@@H]1CN([C@@H](C)CO)C(=O)c2cccc(NS(=O)(=O)c3ccc(Cl)cc3)c2O[C@@H]1CN(C)C(=O)Nc1ccc(C(F)(F)F)cc1 | 88.2* | -8.7
C[C@@H]1O[C@@H](O[C@H]2[C@H](O[C@H]3CC[C@@]4(C)C(CC[C@]5(C)C4CC=C4[C@@H]6CC(C)(C)CC[C@]6(C(=O)O[C@@H]6O[C@H](CO[C@@H]7O[C@H](CO)[C@@H](O)[C@H](O)[C@H]7O)[C@@H](O)[C@H](O)[C@H]6O)CC[C@]45C)[C@]3(C)CO)OC[C@H](O)[C@@H]2O)[C@H](O)[C@H](O)[C@H]1O (stereo partly drawn) | 0.1 | -2.0
COc1cccc(C(=O)NC(c2ccc(Cl)cc2)c2c(O)ccc3ccccc23)c1 (stereo not drawn) | 101.5* | /
SMILES | MITF inh | Shh pathway inh
Cc1ccc(-c2nc3ncccc3o2)cc1NC(=O)COc1cc(Cl)c(Cl)cc1Cl | -23.3 | /
COc1cc(C)c2c(c1)CCC1C2CCC2(C)C(O)CCC12 (stereo not drawn) | -72.0 | ?
COc1ccc(S(=O)(=O)N(C)C[C@@H]2Oc3c(NC(=O)Nc4ccc(F)cc4)cccc3C(=O)N([C@@H](C)CO)C[C@@H]2C)cc1 | 7.1 | 85.6*
Cc1ccc(SC(=O)c2c(C)noc2COc2ccccc2)cc1 | 5.2 | 27.0
NC(=Nc1ccccc1)NC(=O)c1nc(Cl)c(N)nc1N | -84.2 | 12.5
Nc1ncnc2c1ncn2C1CCC(CO)O1 (stereo not drawn) | 0.9 | -61.7
CCc1cc(O)c(C)c(O)c1C=O | / | 3.3
O=c1c2ccccc2nc(/C=C/c2cc(Br)ccc2O)n1CCCO | 101.9* | /
CC1=CC(C)C2(COC(=O)Nc3ccccc3)COC(c3cccnc3)C1C2C (stereo not drawn) | 53.0 | 91.9*
COC(=O)c1ccccc1S(=O)(=O)/C(C#N)=C/Nc1nc(C)cc(C)n1 | 16.5 | /
COc1ccc(NC(=O)Nc2cccc3c2O[C@@H](CN(C)S(=O)(=O)c2ccccc2)[C@H](C)CN([C@H](C)CO)C3=O)cc1 | -4.3 | 10.5
Cc1csc2sc(C=NCc3cccs3)c(C)c12 | -6.1 | -4.3
COc1ccc(NC(=O)Nc2cccc3c2O[C@H](CN(C)S(=O)(=O)c2ccc(Cl)cc2)[C@@H](C)CN([C@H](C)CO)C3=O)cc1 | -10.8 | 4.3
COc1cccc(C(=O)NC(c2ccc([N+](=O)[O-])cc2)c2c(O)ccc3ccccc23)c1 (stereo not drawn) | 78.1 | /
CC1Oc2ccccc2OC1(O)c1ccc(Br)cc1 (stereo not drawn) | 17.5 | 16.9
CC(C)c1ccc2c(c1)CCC1[C@](C)(C(=O)O)CCC[C@]21C (stereo partly drawn) | -22.1 | -20.4
COc1ccc(S(=O)(=O)Nc2cccc3c2O[C@@H](CN(C)CC2CCCCC2)[C@H](C)CN([C@@H](C)CO)C3=O)cc1 | 2.5 | -66.9
Nc1ncnc2c1c(I)cn2C1OC(CO)C(O)C1O (stereo not drawn) | 87.6* | 44.0
O=C(Nc1ccc(Cl)cc1Cl)C1CC(=O)n2ncnc2N1 (stereo not drawn) | -12.2 | /
COc1ccc(NC(=O)Nc2cccc3c2O[C@@H](CN(C)S(=O)(=O)c2ccc(Cl)cc2)[C@@H](C)CN([C@H](C)CO)C3=O)cc1 | -13.1 | 91.9*
C=C(C)C(=O)O[C@H]1C[C@@]2(C)O[C@@H]2[C@H]2O[C@H]2C(=C)[C@@H](O)[C@H]2OC(=O)C(=C)[C@@H]21 | / | 7.8
COc1ccccc1-n1c(SCC(=O)c2ccc(Cl)cc2)nc2ccccc2c1=O | 27.0 | /
COc1ccc(S(=O)(=O)Nc2cccc3c2O[C@@H](CN(C)CC2CCCCC2)[C@@H](C)CN([C@H](C)CO)C3=O)cc1 | 2.4 | 70.6*
CN1CCN(CCCN2C(=O)CSC2c2ccc(F)cc2)CC1 (stereo not drawn) | 2.4 | -26.6
CC(C)c1c(O)ccc2c1CCC1C(C)(C)CCC[C@]21C (stereo partly drawn) | 106.3* | ?
NC(=NCc1ccccc1)NC(=O)c1nc(Cl)c(N)nc1N | 8.6 | 68.8*!
O=C(COc1ccc(Br)cc1)Nc1cccc(NC(=O)c2ccc(Cl)cc2Cl)c1 | -0.5 | /
Oc1c(C(Nc2ccccn2)c2c(F)cccc2Cl)cc(Cl)c2cccnc12 (stereo not drawn) | 67.4 | /
c1cncc(C2OCC3(CO2)COC(c2cccnc2)OC3)c1 (stereo not drawn) | -6.7 | -20.6
